Whole data set: some 33,000 sequences, median “E-score (-0.5 to 0.5)” near -0.035, cut for the highest 2% near 0.35. The list comes from a sample in which the highest values are over-represented; it also holds similar and randomly drawn sequences.
Biological target: T1, Pdr3 (UniProt P33200)
T1 sequence: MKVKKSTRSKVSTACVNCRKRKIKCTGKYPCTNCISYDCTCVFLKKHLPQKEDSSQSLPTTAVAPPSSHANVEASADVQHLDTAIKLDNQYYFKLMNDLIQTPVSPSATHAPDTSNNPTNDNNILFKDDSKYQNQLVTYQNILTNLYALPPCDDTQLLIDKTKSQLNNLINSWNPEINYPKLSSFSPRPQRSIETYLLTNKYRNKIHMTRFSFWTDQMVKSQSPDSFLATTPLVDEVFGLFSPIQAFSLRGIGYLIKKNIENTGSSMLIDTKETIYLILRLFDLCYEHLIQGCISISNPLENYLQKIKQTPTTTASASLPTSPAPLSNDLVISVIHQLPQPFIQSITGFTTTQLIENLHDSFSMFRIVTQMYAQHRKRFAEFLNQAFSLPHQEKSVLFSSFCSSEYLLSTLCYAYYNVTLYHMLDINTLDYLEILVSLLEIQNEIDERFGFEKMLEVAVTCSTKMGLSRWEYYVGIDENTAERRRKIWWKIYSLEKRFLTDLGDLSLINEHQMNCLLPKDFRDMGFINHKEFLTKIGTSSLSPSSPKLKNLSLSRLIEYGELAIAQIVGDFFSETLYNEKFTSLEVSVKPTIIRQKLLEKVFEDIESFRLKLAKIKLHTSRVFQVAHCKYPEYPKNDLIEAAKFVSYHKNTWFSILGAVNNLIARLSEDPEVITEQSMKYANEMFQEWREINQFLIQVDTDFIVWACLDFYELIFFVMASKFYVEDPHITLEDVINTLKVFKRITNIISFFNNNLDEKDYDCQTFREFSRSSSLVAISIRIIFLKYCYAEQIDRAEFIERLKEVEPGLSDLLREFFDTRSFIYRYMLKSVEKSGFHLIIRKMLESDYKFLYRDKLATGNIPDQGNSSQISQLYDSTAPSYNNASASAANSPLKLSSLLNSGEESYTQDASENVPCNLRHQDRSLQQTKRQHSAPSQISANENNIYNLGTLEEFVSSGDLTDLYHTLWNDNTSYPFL
Test: PBM E-score (8-mer binding enrichment) (E-score (-0.5 to 0.5)); higher = stronger / more preferred TF binding
Conditions: protein concentration: 200 nM; construct: GST-full length
Experimental: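 Universal 'all 10-mer' protein binding microarrays (Agilent AMADID 015681) probed with GST-tagged S. cerevisiae TFs (full-length or DBD) made by in vitro transcription/translation (PURExpress), about 100-200 nM. Bound TF was detected with fluorescent anti-GST. Each ungapped 8-mer (which stands for itself and its reverse complement) is scored by the PBM enrichment score (E-score), a modified Wilcoxon-Mann-Whitney statistic from -0.5 to +0.5, computed with the Universal PBM Analysis Suite. Scale: above 0.35 generally sequence-specific binding.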

| Sequence | PBM E-score |
| --- | --- |
| AGCGGATA | 0.3 |
| ATAATACA | 0.212 |
| GCGGAGAC | 0.336 |
| GAACGGAC | 0.259 |
| CCGCGGTC | 0.432 |
| AACGGACC | 0.303 |
| AGAACGTA | -0.0336 |
| TAGCCGGA | 0.372 |
| TCGGCCGA | 0.377 |
| ACCGGGGA | 0.0294 |
| AATTCGAT | 0.0319 |
| CTCACGGA | 0.325 |
| CTCGTAGC | -0.167 |
| GTAACGTA | -0.165 |
| TATTCTAA | 0.0298 |
| CGACGGAA | 0.439 |
| ACTCCGTG | 0.282 |
| ACACCCGG | 0.291 |
| AGATTCCG | 0.453 |
| AGATCCGA | 0.169 |
| CACCATAA | -0.109 |
| AATCCCAT | -0.0271 |
| GGGCGTCA | 0.0172 |
| CGGATAAA | 0.383 |
| CAGCGGAA | 0.429 |
| GGGAACAC | 0.183 |

| Sequence | PBM E-score |
| --- | --- |
| ATCCAAAA | -0.00928 |
| GGAACGGA | 0.431 |
| AGTCCGGG | 0.301 |
| CCCGCGAA | 0.206 |
| AATCGACG | 0.058 |
| CAACTTCC | 0.225 |
| ATACTCCA | -0.0793 |
| ATCACGGC | 0.218 |
| CATCCGGG | 0.261 |
| CTAGGAAG | -0.214 |
| CGCGCGCA | 0.347 |
| ACGGGTCC | 0.186 |
| TACACGGA | 0.3 |
| CGCGCGCC | 0.241 |
| ACCCGGCA | 0.256 |
| CGCGGACA | 0.361 |
| AGCTCCGC | 0.287 |
| GGGCGTAC | -0.00965 |
| CACCGCTC | 0.0532 |
| TAGCGGGA | 0.14 |
| AGTTTCCG | 0.452 |
| ATAGCCCG | 0.0917 |
| CCGATCCC | 0.175 |
| CCGATCCA | 0.155 |
| CAGCCGGA | 0.398 |
| GACCGGAA | 0.401 |

| Sequence | PBM E-score |
| --- | --- |
| TCACGGCA | 0.193 |
| CCGGACAG | 0.338 |
| CCCAAGAA | -0.0373 |
| ACGGAATC | 0.465 |
| TCCGGCGA | 0.356 |
| CAGTCTGC | -0.173 |
| AAATCCGG | 0.39 |
| CGGATAAC | 0.333 |
| CCGTGGAC | 0.274 |
| ATCCCCCG | 0.278 |
| GAAGGAAA | -0.00233 |
| GGACAATA | 0.28 |
| AACGGAGG | 0.185 |
| AGGAAATC | 0.0849 |
| CGCGGTAG | 0.282 |
| CAGCGGCG | 0.154 |
| AATTCCCC | 0.203 |
| TATCGGAA | 0.419 |
| CCACCGGC | 0.204 |
| AATCGGAG | 0.276 |
| CGGAAAAC | 0.375 |
| CAAGGAAC | 0.161 |
| AAGTTCCG | 0.445 |
| AAACCTAC | -0.103 |
| GTACGGAC | 0.278 |
| TAGGGAAA | -0.15 |

| Sequence | PBM E-score |
| --- | --- |
| CGGGGATA | 0.33 |
| ACGGACGG | 0.245 |
| ACCCGCCA | 0.0368 |
| GAGGTGTA | -0.13 |
| GATTTAAA | -0.159 |
| CTGGATCC | 0.285 |
| CCGTCACG | 0.238 |
| GGTCCGTA | 0.293 |
| AGTTCCCC | 0.0744 |
| AGCTCCGG | 0.389 |
| CTTGTCCC | 0.19 |
| AGCGGGCC | 0.057 |
| GGCAAACC | -0.147 |
| CAATCCGC | 0.265 |
| AGTGTCGA | 0.0406 |
| ACCGCGCA | 0.0742 |
| ATACGGAA | 0.439 |
| ACGGTGCC | 0.0198 |
| ACCCGTTG | 0.0389 |
| GTCGGATA | 0.218 |
| TTGCGAAA | 0.119 |
| GGTTCTTA | -0.0791 |
| CTATAAGC | -0.129 |

From the supplement of paper PMC3334620
